From PubChem
Cycloheximide cs – Cycloheximide Counterscreen for Small Molecule Inhibitors of Shiga Toxin | cell reporter, cycloheximide protein synthesis inhibition counterscreen | max response, % | 300,000 compounds, 12% hits | AID 2314, 2010; in the data active means max response mostly above about 13%, no sharp cut-off; inactive means mostly below about 14%; further: read at 38.3 µM for the half of the compounds with a filed dose; 0% is about no effect
Pf growth 96h – Primary qHTS for delayed death inhibitors of the malarial parasite plastid, 96 hour incubation; P. falciparum luciferase reporter growth, 96 h; Potency, µM (titrated, usually from 28.7 µM), for the others: at the top dose activity change, negative = inhibition, hits mostly inhibitors; 320,000 compounds, 6.9% hits; AID 504834, 2011; further: potency means the concentration at half of the fitted maximal effect; on the % scale 0 is the no-effect control and ±100 the full control effect
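P. falciparum expressing integrated firefly luciferase, in erythrocytes at 2% hematocrit, 0.05% parasitemia, incubated with compounds 96 h at 37 C, 5% CO2. Growth inhibition read as loss of luminescence; two-generation exposure targets delayed-death apicoplast inhibitors.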
Shiga inhibitor – A qHTS for Small Molecule Inhibitors of Shiga Toxin. Vero cells, Shiga toxin protein synthesis inhibition reporter. inhibition, % at 38.7 µM. 290,000 compounds, 9.2% hits; in the data active means inhibition mostly above about 28%, no sharp cut-off; inactive means mostly below about 43%; further: 0% is about no effect
Pf growth 48h – Primary qHTS for delayed death inhibitors of the malarial parasite plastid, 48 hour incubation | 310,000 compounds, 5.9% hits | Potency, µM (highest dose often 28.7 µM), for the others: top-dose activity change, negative = inhibition, actives largely listed as inhibitors | P. falciparum luciferase growth in erythrocytes, 48 h; further: potency means the concentration at half of the fitted maximal effect; on the % scale 0 is the no-effect control and ±100 the full control effect
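Luciferase-expressing P. falciparum in infected erythrocytes (2% hematocrit, 0.1% parasitemia final) in RPMI 1640/0.5% Albumax were exposed to compound for 48 hours at 37 C, 5% CO2; growth read as luminescence.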
* marks the source's active call; other numbers are inactive results; [ ] = remark or other dose. A selection: hits, their analogues and other compounds. The true share with any hit is near 21%. Unless noted, the call rests on the fitted dose curve; in most records, active means well fitted inhibition curve with a large enough effect; inconclusive means small, poorly fitted or top-dose-only effect, or another doubt; inactive means no such curve, though single readings can be large or run the other way.

For Cc1ccc(S(=O)(=O)N2[C@@H](c3ccccc3)C(C(=O)O)=CC[C@H]2c2cccc(Cl)c2)cc1 the results were Pf growth 96h 5% and Pf growth 48h -13%.
Screening COc1ccc(N/C=C\C(=O)c2ccc3ccccc3c2)cc1 returned Cycloheximide cs 29*, Pf growth 96h -23%, Shiga inhibitor 24 and Pf growth 48h 191%.
Cc1ccc(S(=O)(=O)CCC(=O)OCC(=O)c2cc(C)n(C)c2C)cc1 was read as Pf growth 96h -5% and Pf growth 48h inconclusive.
For O=C(NCCCNc1ccc(C(F)(F)F)cc1[N+](=O)[O-])c1ccc(Cl)cc1 the results were Cycloheximide cs -1, Pf growth 96h 53%, Shiga inhibitor -29 and Pf growth 48h 22%.
For O=C(Nc1ccccc1O)C(c1ccccc1)c1ccccc1 the results were Cycloheximide cs -5, Pf growth 96h -2%, Shiga inhibitor -5 and Pf growth 48h -11%.
For CC(=O)Nc1cccc(OCC(=O)NCCC2=CCCCC2)c1 the results were Cycloheximide cs 23*, Pf growth 96h 18%, Shiga inhibitor 29* and Pf growth 48h 29%.
Screening COc1ccc(NC(=O)c2cccnc2NCCc2ccccc2)cc1 returned Cycloheximide cs 8, Pf growth 96h 1.5µM*, Shiga inhibitor 8 and Pf growth 48h inconclusive.
Cc1ccc(NC(=O)CCCCCN2C(=O)[C@@H]3Cc4ccccc4CN3C2=O)c(Cl)c1 was read as Cycloheximide cs 1, Pf growth 96h inconclusive, Shiga inhibitor 2 and Pf growth 48h inconclusive.
For COc1ccc(CSc2nc3ccccc3[nH]2)cc1 the results were Cycloheximide cs 35*, Pf growth 96h inactive, Shiga inhibitor 74* and Pf growth 48h 374%.
For COC(=O)[C@@]1(Cc2ccc(OC)cc2)[C@H]2c3cc(C(=O)N4CCCC4)n(CCn4cc([N+](=O)[O-])nc4C)c3C[C@H]2CN1C(=O)c1ccccc1 the results were Cycloheximide cs -2, Pf growth 96h 0.59µM*, Shiga inhibitor -4 and Pf growth 48h inconclusive.
`COc1ccc(Cc2noc(CN(C)CCc3ccccc3)n2)cc1OC` gave Cycloheximide cs 6, Pf growth 96h inconclusive, Shiga inhibitor 11 and Pf growth 48h inconclusive.
For Cc1nn(-c2cccc(C(=O)O)c2)c(C)c1Oc1ccccc1O the results were Cycloheximide cs 0, Pf growth 96h -15%, Shiga inhibitor -11 and Pf growth 48h 6%.
`COc1ccc(C(=O)Nc2nc3ccccc3[nH]2)cc1OC` gave Cycloheximide cs 42*, Pf growth 96h 39%, Shiga inhibitor 86* and Pf growth 48h 196%.
For O=C(COC(=O)c1cc(-c2cccs2)nc2ccccc12)NC1CCS(=O)(=O)C1 (stereo unspecified) the results were Cycloheximide cs -5, Pf growth 96h -10%, Shiga inhibitor 26 and Pf growth 48h -1%.
For CC1CCCCN1C(=O)c1ccc(C(=O)N2CCCCC2C)cc1 (stereo unspecified) the results were Cycloheximide cs 10, Pf growth 96h inconclusive, Shiga inhibitor -17 and Pf growth 48h -3%.
`CC(C)(C)NC(=O)C(=O)NNC(=O)c1cccc(Br)c1` gave Cycloheximide cs 17*, Pf growth 96h 2.1µM*, Shiga inhibitor 47* and Pf growth 48h 64%.
For C[C@@H](NC(=O)[C@@H]1Cc2ccccc2CN1C(=O)OC(C)(C)C)C(=O)NC1CCCC1 the results were Cycloheximide cs 9, Pf growth 96h 6%, Shiga inhibitor 13 and Pf growth 48h inconclusive.
`CC(=O)NN1C(=O)/C(=C2/Sc3ccccc3N2C)SC1=S` gave Cycloheximide cs -2, Pf growth 96h 101%, Shiga inhibitor -3 and Pf growth 48h 47%.
For Cc1ccccc1C(=O)N1CCC(n2nccc2NC(=O)CCOc2ccccc2)CC1 the results were Cycloheximide cs 21, Pf growth 96h inconclusive, Shiga inhibitor 37 and Pf growth 48h inconclusive.
O=C(Nc1ccc(Cl)cc1C(F)(F)F)c1ccc(Cl)cc1 was read as Cycloheximide cs 16*, Pf growth 96h 106%, Shiga inhibitor 32 and Pf growth 48h 35%.
For CC1=C(C(=O)Nc2ccccn2)C(c2ccc(F)cc2)n2ncnc2N1 (stereo unspecified) the results were Cycloheximide cs 15*, Pf growth 96h -5%, Shiga inhibitor 42 and Pf growth 48h 47%.
For O=C(OCC(=O)N1CCCc2ccccc21)c1cccnc1Cl the results were Cycloheximide cs 11, Pf growth 96h 18%, Shiga inhibitor 24 and Pf growth 48h 29%.
`COc1ncccc1-c1nnn(-c2ccc(Cl)c(Cl)c2)n1` gave Cycloheximide cs 18*, Pf growth 96h 246%, Shiga inhibitor -6 and Pf growth 48h 172%.
COCCn1c(=O)[nH]c2cc(C(=O)NCc3ccccc3)ccc2c1=O was read as Cycloheximide cs 1, Pf growth 96h 1.5µM* and Shiga inhibitor -5.
COc1ccccc1C(=O)NCCC(=O)Nc1cccc(C)n1 was read as Cycloheximide cs 22*, Pf growth 96h 41%, Shiga inhibitor 13 and Pf growth 48h 20%.
CCOc1cc(Cl)c(NC(=O)c2ccco2)cc1OCC was read as Cycloheximide cs -2, Pf growth 96h 26%, Shiga inhibitor 6 and Pf growth 48h -1%.
Screening Cc1cc(C)n(CC(=O)c2cccc(N)c2)n1 returned Cycloheximide cs -2, Pf growth 96h 19%, Shiga inhibitor -16 and Pf growth 48h -2%.
For CC(=O)C1C(=O)CC(C)(O)C(C(C)=O)C1c1ccccc1 (stereo unspecified) the results were Cycloheximide cs 7, Pf growth 96h 92%, Shiga inhibitor 4 and Pf growth 48h 3%.
`Cc1ccc(-c2cc(C(=O)N3CCCC3)no2)cc1` gave Cycloheximide cs 28, Pf growth 96h 10%, Shiga inhibitor active and Pf growth 48h 45%.
Screening CCOC(=O)C1(Cc2ccccc2)CCN(Cc2ccc3cc(NC(C)=O)ccc3n2)CC1 returned Cycloheximide cs -2, Pf growth 96h 5%, Shiga inhibitor -8 and Pf growth 48h inconclusive.
`Cc1cc(C)c(C#N)c(SCC(=O)Nc2ccccc2C(N)=O)n1` gave Cycloheximide cs 23*, Pf growth 96h -6%, Shiga inhibitor 51* and Pf growth 48h 10%.
For Cc1ccc(S(=O)(=O)N2CCN(C(=O)CCc3c[nH]c4ccccc34)CC2)c(C)c1 the results were Pf growth 96h 7.4µM* and Pf growth 48h inconclusive.
For CCc1ccccc1NC(=O)C1CCCN(c2nn3c(=O)cc(C)nc3s2)C1 (stereo unspecified) the results were Cycloheximide cs -2, Pf growth 96h 10µM*, Shiga inhibitor -1 and Pf growth 48h inconclusive.
Screening COc1ccc(-c2nnc(NC(=O)Cc3ccccc3)o2)cc1 returned Cycloheximide cs -2, Pf growth 96h inconclusive, Shiga inhibitor 1 and Pf growth 48h inconclusive.
For Cc1ccc(S(C)(=O)=O)cc1C(=O)Nc1ccc(S(=O)(=O)Nc2nccs2)cc1 the results were Pf growth 96h inconclusive and Pf growth 48h -19%.
`O=C(CCc1cnccn1)NC1CCCc2c1cnn2-c1ccc(F)cc1F` (stereo unspecified) gave Cycloheximide cs -2, Pf growth 96h 4%, Shiga inhibitor -8 and Pf growth 48h 16%.
`COc1cccc(CNC(=O)Cn2cc([N+](=O)[O-])cn2)c1` gave Cycloheximide cs -3, Pf growth 96h -28%, Shiga inhibitor -13 and Pf growth 48h 2%.
